PubChem BioAssay (Tox21)
“And” between values parts separate entries of the source, which are not always exact repeats. Equal values may be shown once. Results filed as inconclusive are left out. A call without a number means that no potency is given here. Some structures have more than one record in an assay (separate samples or runs), and their calls can disagree. The source made the active and inactive calls. Unless noted, the call rests on the fitted dose curve; in most records, active means well fitted curve in the direction sought with a large enough effect in the repeat runs; inconclusive means weak or mixed curves; inactive means no such curve, though single readings can be large; an effect the other way counts as inactive or inconclusive.

Experiments:
[1] = qHTS assay to identify aromatase inhibitors - cell viability counter screen (AID 743084);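 further: cells stimulated with testosterone during compound exposure; nearly all actives have a fitted effect of over 55% in size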
[2] = biological target: Aryl hydrocarbon receptor (Homo sapiens) (UniProt P35869); experiment: qHTS assay to identify small molecule that activate the aryl hydrocarbon receptor (AhR) signaling pathway (AID 743085); further: nearly all actives have a fitted effect of over 15% in size; further: potency means the concentration at half of the fitted maximal effect;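 on activation: HG2L7.5c1 human HepG2 liver cells with stably integrated DRE-driven firefly reporter; series mostly up to about 70 µM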
How it was run: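 Compounds were tested in HepG2 hepatocellular carcinoma cells harbouring a stably integrated luciferase gene under control of 20 DREs. Increased reporter signal after 24 h treatment at 37C was taken as AhR activation.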

[3] = qHTS assay to identify small molecule that activate the aryl hydrocarbon receptor (AhR) signaling pathway - cell viability counter screen (AID 743086);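 further: HepG2 liver cells carrying the AhR DRE luciferase reporter; series mostly up to about 70 µM; nearly all actives have a fitted effect of over 45% in size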
How it was run: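 HepG2-AhR-luc (HG2L7.5c1) cells, 4000/well, treated 24 h at 37 C with compound; viability measured as CellTiter-Fluor fluorescence after 30 min in the same wells as the luciferase read.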

[4] = biological target: Peroxisome proliferator-activated receptor gamma (Homo sapiens) (UniProt P37231); experiment: qHTS assay to identify small molecule agonists of the peroxisome proliferator-activated receptor gamma (PPARg) signaling pathway (AID 743094; active means well fitted activation curve with a large enough effect in the signal ratio in the repeat runs, not every such curve was filed as active; the % refers to the signal ratio)
How it was run: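 Beta-lactamase FRET fluorescence was the read-out after a 1 h room-temperature substrate step, following 17 h compound treatment at 37C of HEK293H cells expressing a UAS-driven bla reporter responsive to PPARg.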

[5] = biological target: Peroxisome proliferator-activated receptor gamma (Homo sapiens) (UniProt P37231); experiment: qHTS assay to identify small molecule antagonists of the peroxisome proliferator-activated receptor gamma (PPARg) signaling pathway (AID 743191; calls by dose curve; further: series mostly up to about 63 µM; nearly all actives have a fitted effect of over 30% in size)
How it was run: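 GeneBLAzer PPARg UAS-bla HEK293H cells, 5 h post-plating, exposed to compounds 17 h at 37C. LiveBLAzer B/G FRET substrate added for 1 h at room temperature; beta-lactamase reporter read by fluorescence intensity.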

[6] = qHTS assay to identify small molecule antagonists of the peroxisome proliferator-activated receptor gamma (PPARg) signaling pathway - cell viability counter screen (AID 743194); further: nearly all actives have a fitted effect of over 55% in size
How it was run: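 Cytotoxicity counter screen in PPARg-bla HEK293H cells, same wells as reporter assay. Compounds plus 50 nM rosiglitazone (final) for 17 h at 37 C, then viability read by CellTiter-Glo luminescence.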

[7] = qHTS assay for small molecule agonists of the antioxidant response element (ARE) signaling pathway (AID 743202; active means well fitted activation curve with a large enough effect in the signal ratio in the repeat runs, not every such curve was filed as active; the % refers to the signal ratio)
How it was run: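 Agonist mode reporter screen: HepG2 cells with ARE-controlled beta-lactamase are incubated with test compounds for 16 h at 37 C, and beta-lactamase activity is measured as fluorescence of cleaved B/G FRET substrate.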

[8] = qHTS assay for small molecule agonists of the antioxidant response element (ARE) signaling pathway - cell viability counter screen (AID 743203; calls by dose curve; further: nearly all actives have a fitted effect of over 55% in size)
How it was run: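 HepG2 cells carrying ARE-driven beta-lactamase; 2,000 cells/well; 5 hrs plating; compound pinned from DMSO; 16 hrs 37C/5% CO2; CellTiter-Glo added; 30 min RT; luminescence.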

[9] = qHTS assay for small molecule activators of the heat shock response signaling pathway - cell viability counter screen (AID 743209); further: nearly all actives have a fitted effect of over 50% in size
How it was run: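 Luminescence from CellTiter-Glo, added after the beta-lactamase FRET read, gave the viability signal. Cells were HSE-bla HeLa treated with DMSO-dissolved compounds for 5 h at 37 C following overnight plating.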

[10] = qHTS assay for small molecule activators of the heat shock response signaling pathway (AID 743210; active means well fitted activation curve with a large enough effect in the signal ratio in the repeat runs, with a control signal flat, not every such curve was filed as active; the % refers to the signal ratio;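 further: HeLa cells with beta-lactamase reporter driven by heat shock elements; series mostly up to about 63 µM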)
How it was run: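 Quantitative high-throughput format using an engineered HeLa line in which heat shock response elements drive beta-lactamase; after 5 h with compound, cells received a B/G FRET substrate and fluorescence was read.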

[11] = qHTS assay to identify small molecule agonists of the peroxisome proliferator-activated receptor delta (PPARd) signaling pathway - cell viability counter screen (AID 743211); further: nearly all actives have a fitted effect of over 55% in size
How it was run: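 Counter screen for cytotoxicity run in parallel with the PPARd reporter screen. Beta-lactamase reporter HEK293H cells exposed to compounds 17 h; ATP-based CellTiter-Glo luminescence quantified viability.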

[12] = qHTS assay to identify small molecule antagonists of the peroxisome proliferator-activated receptor delta (PPARd) signaling pathway - cell viability counter screen (AID 743213); further: nearly all actives have a fitted effect of over 50% in size
How it was run: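 PPARd-bla HEK293H cells (3000/well) got compound plus 300 nM L165041 agonist for 17 h at 37 C. Viability in the same wells came from CellTiter-Glo luminescence after 30 min at room temperature.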

[13] = biological target: Bile acid receptor (Homo sapiens) (UniProt Q96RI1); experiment: qHTS assay to identify small molecule antagonists of the farnesoid-X-receptor (FXR) signaling pathway (AID 743217; active means well fitted inhibition curve with a large enough effect in the signal ratio in the repeat runs, not every such curve was filed as active; the % refers to the signal ratio)
How it was run: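 HEK 293T FXR-UAS-bla, 5000 cells/well; compound + CDCA 50 uM final; 16 h, 37 °C; B/G FRET substrate 2 h RT; fluorescence.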

[14] = qHTS assay to identify small molecule agonists of the farnesoid-X-receptor (FXR) signaling pathway - cell viability counter screen (AID 743218); further: nearly all actives have a fitted effect of over 45% in size
How it was run: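 HEK 293T FXR-bla cells; 5 h pre-incubation, 16 h compound exposure at 37 C; LiveBLAzer substrate 2 h RT, then CellTiter-Glo 30 min RT, luminescence.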

[15] = biological target: Bile acid receptor (Homo sapiens) (UniProt Q96RI1); experiment: qHTS assay to identify small molecule agonists of the farnesoid-X-receptor (FXR) signaling pathway (AID 743220; active means well fitted activation curve with a large enough effect in the signal ratio in the repeat runs, not every such curve was filed as active; the % refers to the signal ratio)
How it was run: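 Beta-lactamase reporter under UAS control in GeneBLAzer FXR HEK 293T cells (5000/well) measured with LiveBLAzer FRET substrate after 2 h at room temperature. Compound exposure lasted 16 h at 37C.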

[16] = qHTS assay to identify small molecule antagonists of the farnesoid-X-receptor (FXR) signaling pathway - cell viability counter screen (AID 743221; active means well fitted cell-killing curve with a large enough effect in the repeat runs, not every such curve was filed as active; further: nearly all actives have a fitted effect of over 50% in size)
How it was run: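 Multiplexed counter screen: viability of FXR-bla HEK 293T cells under agonist stimulation by chenodeoxycholic acid (50 uM, final) and test compound for 16 h at 37 C, measured by CellTiter-Glo luminescence in the reporter wells.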

[17] = biological target: Vitamin D3 receptor (Homo sapiens) (UniProt P11473); experiment: qHTS assay to identify small molecule antagonists of the vitamin D receptor (VDR) signaling pathway (AID 743223; active means well fitted inhibition curve with a large enough effect in the signal ratio in the repeat runs, not every such curve was filed as active; the % refers to the signal ratio)
How it was run: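 Cells carrying a VDR-driven beta-lactamase reporter (VDR-bla) were co-treated with compound and 3 nM final 1alpha,25-dihydroxyvitamin D3 for 16 h at 37C; reporter activity was measured as FRET substrate fluorescence after 2 h at room temperature.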

[18] = biological target: Peroxisome proliferator-activated receptor delta (Homo sapiens) (UniProt Q03181); experiment: qHTS assay to identify small molecule agonists of the peroxisome proliferator-activated receptor delta (PPARd) signaling pathway (AID 743212; calls by dose curve)
How it was run: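 Quantitative high-throughput agonist screen in a HEK293H beta-lactamase reporter line under UAS control. Compounds in DMSO, at 37 C. Fluorescence read after 2 h with FRET substrate at room temperature.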

[19] = biological target: Vitamin D3 receptor (Homo sapiens) (UniProt P11473); experiment: qHTS assay to identify small molecule agonists of the vitamin D receptor (VDR) signaling pathway (AID 743222; calls by dose curve)
How it was run: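 VDR-bla cells, 2,000/well; 4 h preincubation 37C; cpd (DMSO) 16 h; LiveBLAzer B/G substrate 2 h RT; fluorescence intensity read.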

[20] = biological target: Peroxisome proliferator-activated receptor delta (Homo sapiens) (UniProt Q03181); experiment: qHTS assay to identify small molecule antagonists of the peroxisome proliferator-activated receptor delta (PPARd) signaling pathway (AID 743215; active means well fitted inhibition curve with a large enough effect in the signal ratio in the repeat runs, not every such curve was filed as active; the % refers to the signal ratio;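 further: cells stimulated with agonist L165041 at 300 nM final during compound exposure; series mostly up to about 62 µM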)
How it was run: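 Read-out is beta-lactamase FRET fluorescence, measured 2 h after substrate addition at room temperature. Beforehand, UAS-bla HEK293H cells carrying the PPARd reporter were exposed to compounds with L165041 at 300 nM final for 17 h at 37 C.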

Vitamin D3 receptor (Homo sapiens), sequence (P11473 whole entry, looked up): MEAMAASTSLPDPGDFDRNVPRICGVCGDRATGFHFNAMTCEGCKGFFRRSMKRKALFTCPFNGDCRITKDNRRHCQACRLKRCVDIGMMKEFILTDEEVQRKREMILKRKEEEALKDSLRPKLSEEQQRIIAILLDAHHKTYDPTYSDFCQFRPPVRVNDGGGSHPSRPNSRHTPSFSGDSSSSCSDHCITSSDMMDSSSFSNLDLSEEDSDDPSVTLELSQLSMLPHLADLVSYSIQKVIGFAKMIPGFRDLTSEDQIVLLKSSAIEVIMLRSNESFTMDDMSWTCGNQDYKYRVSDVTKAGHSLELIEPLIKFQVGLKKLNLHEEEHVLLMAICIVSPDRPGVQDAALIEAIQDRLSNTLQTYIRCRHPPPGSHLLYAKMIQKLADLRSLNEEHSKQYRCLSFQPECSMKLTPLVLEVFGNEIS
Peroxisome proliferator-activated receptor gamma (Homo sapiens), sequence (P37231 whole entry, looked up): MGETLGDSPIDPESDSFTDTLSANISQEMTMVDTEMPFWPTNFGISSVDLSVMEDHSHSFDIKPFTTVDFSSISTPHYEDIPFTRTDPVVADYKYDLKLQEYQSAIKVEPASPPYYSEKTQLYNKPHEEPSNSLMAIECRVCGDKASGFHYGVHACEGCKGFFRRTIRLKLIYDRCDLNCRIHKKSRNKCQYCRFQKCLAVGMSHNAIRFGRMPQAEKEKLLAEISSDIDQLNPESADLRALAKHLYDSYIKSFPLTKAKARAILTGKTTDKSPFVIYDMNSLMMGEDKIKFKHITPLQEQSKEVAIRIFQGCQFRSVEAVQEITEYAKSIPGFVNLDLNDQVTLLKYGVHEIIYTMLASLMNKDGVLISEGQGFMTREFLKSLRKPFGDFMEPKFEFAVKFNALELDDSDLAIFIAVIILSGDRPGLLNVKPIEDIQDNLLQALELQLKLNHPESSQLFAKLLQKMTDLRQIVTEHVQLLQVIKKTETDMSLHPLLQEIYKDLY
Aryl hydrocarbon receptor (Homo sapiens), sequence (P35869 whole entry, looked up): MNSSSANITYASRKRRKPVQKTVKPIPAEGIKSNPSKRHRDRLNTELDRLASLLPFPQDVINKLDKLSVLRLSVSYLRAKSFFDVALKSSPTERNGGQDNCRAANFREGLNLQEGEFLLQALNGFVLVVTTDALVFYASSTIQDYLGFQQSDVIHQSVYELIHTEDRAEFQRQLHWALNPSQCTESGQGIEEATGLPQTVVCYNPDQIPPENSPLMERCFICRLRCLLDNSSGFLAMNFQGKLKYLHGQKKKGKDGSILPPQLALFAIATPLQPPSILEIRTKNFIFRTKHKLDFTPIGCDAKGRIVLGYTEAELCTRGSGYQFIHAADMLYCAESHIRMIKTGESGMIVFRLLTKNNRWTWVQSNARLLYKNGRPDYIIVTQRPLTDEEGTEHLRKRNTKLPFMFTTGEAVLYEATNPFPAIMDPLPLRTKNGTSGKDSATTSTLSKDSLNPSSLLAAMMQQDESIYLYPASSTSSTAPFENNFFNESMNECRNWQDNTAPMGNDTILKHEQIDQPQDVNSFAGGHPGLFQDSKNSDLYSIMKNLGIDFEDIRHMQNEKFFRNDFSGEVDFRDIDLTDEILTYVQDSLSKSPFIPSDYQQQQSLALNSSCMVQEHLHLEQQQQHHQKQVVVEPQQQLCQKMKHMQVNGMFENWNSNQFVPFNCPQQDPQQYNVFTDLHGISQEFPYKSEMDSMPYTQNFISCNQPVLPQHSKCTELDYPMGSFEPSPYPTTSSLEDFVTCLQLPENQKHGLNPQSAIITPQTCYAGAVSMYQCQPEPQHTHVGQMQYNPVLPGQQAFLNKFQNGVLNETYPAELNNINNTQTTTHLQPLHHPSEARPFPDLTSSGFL
Bile acid receptor (Homo sapiens), sequence (Q96RI1 whole entry, looked up): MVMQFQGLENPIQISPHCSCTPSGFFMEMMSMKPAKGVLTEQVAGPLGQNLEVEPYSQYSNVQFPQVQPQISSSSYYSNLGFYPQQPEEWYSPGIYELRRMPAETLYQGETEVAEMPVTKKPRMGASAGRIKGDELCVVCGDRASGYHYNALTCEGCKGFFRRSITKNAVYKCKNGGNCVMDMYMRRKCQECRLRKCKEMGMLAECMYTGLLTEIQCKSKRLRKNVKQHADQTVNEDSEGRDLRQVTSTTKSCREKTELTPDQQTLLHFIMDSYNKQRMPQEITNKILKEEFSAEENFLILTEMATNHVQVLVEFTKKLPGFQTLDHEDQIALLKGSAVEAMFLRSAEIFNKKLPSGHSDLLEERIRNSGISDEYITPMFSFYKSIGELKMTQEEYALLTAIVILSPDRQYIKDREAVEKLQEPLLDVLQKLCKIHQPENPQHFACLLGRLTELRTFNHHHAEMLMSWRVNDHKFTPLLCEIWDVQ
Peroxisome proliferator-activated receptor delta (Homo sapiens), sequence (Q03181 whole entry, looked up): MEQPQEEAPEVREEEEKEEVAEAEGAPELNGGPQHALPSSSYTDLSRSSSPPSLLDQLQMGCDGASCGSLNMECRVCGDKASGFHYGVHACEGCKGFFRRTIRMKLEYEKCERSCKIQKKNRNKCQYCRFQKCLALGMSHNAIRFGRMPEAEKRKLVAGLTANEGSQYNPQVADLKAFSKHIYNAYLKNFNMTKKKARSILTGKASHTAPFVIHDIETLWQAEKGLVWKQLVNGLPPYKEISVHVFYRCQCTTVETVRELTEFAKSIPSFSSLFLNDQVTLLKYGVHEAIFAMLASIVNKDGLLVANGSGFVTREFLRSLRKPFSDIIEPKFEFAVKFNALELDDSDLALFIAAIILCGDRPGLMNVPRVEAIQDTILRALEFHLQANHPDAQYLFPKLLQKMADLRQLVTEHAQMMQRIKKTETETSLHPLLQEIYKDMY

| Compound | Potency [1] | Potency [2] | outcome [3] | outcome [4] | outcome [5] | outcome [6] | Potency [7] | outcome [8] | outcome [9] | Potency [10] | outcome [11] | outcome [12] | outcome [13] | Potency [14] | outcome [15] | Potency [16] | outcome [17] | outcome [18] | outcome [19] | Potency [20] |
| --- | --- | --- | --- | --- | --- | --- | --- | --- | --- | --- | --- | --- | --- | --- | --- | --- | --- | --- | --- | --- |
| O=C(O)c1ccc2c(c1)C(=O)OC2=O | inactive | inactive | inactive | inactive | inactive | inactive | inactive | inactive | inactive | inactive | inactive | inactive | inactive | inactive | inactive | inactive | inactive | – | – | – |
| Cc1ccc2oc(=O)ccc2c1 | inactive | inactive | inactive | inactive | inactive | inactive | inactive | inactive | inactive | inactive | inactive | inactive | inactive | inactive | inactive | inactive | inactive | inactive | inactive | – |
| O=c1[nH]nnc2ccccc12 | inactive | inactive | inactive | inactive | inactive | – | inactive | inactive | inactive | inactive | inactive | inactive | inactive | inactive | inactive | inactive | inactive | inactive | inactive | inactive |
| Cc1cccnc1 | inactive | inactive | inactive | inactive | inactive | inactive | inactive | inactive | – | inactive | inactive | inactive | – | inactive | – | inactive | inactive | – | inactive | – |
| C=CCNC(N)=S | inactive | inactive | inactive | inactive | inactive | inactive | inactive | inactive | inactive | inactive | inactive | inactive | – | inactive | – | inactive | inactive | inactive | inactive | inactive |
| O=C1CCC(N2C(=O)c3ccccc3C2=O)C(=O)N1 (stereo not drawn) | inactive | inactive | inactive | inactive | inactive | inactive | inactive | inactive | – | inactive | inactive | inactive | – | inactive | – | inactive | – | inactive | – | – |
| c1ccc2scnc2c1 | inactive | inactive and 19.3 µM (active) | inactive | inactive | inactive | inactive | inactive | inactive | inactive | inactive | inactive | inactive | – | inactive | – | inactive | inactive | inactive | inactive | – |
| CC(O)COCC(C)O (stereo not drawn) | inactive | inactive | inactive | inactive | inactive | – | inactive | inactive | inactive | inactive | inactive | inactive | inactive | inactive | inactive | inactive | inactive | inactive | inactive | inactive |
